Screening data as filed in PubChem.
This is a sample that favours compounds with a hit; in the whole collection about 1.8% have one here.
RAD54 branch = inhibitors of human RAD54 branch migration; Q92698; RAD54 Holliday junction branch migration, FAM/BHQ fluorescence; inhibition, % at 10.4 µM; 360,000 compounds, 0.14% hits; AID 602329;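 active = mean normalized replicate activity at least 40 and at least half of replicates scoring 40 or more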;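 also: inhibitors cause a drop in the FAM fluorescence signal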
INS-1E GSIS act = primary screen for activators of insulin secretion dependent on glucose, INS-1E cells, GLuc reporter luminescence | INS-1E GLuc reporter insulin secretion, 2-3 h | activation, % at 16.6 µM | 370,000 compounds, 0.61% hits | AID 743287;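 active = lowest replicate activation of at least 40%, so every replicate reaches that level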
EWS-Fli block = blocks EWS/Fli oncoprotein-driven transcription; A673 NR0B1-luciferase reporter, viability-normalised; AID 651661; 350,000 compounds, 0.67% hits; inhibition, % at 12.6 µM;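 active = mean inhibition of at least 50% after viability correction, with every replicate also passing that limit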;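 also: firefly luciferase signal divided by Alamar Blue viability fluorescence both relative to DMSO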
RAD52 inh = inhibitors of human RAD52 DNA annealing | recombinant RAD52 DNA annealing, FRET fluorescence | 360,000 compounds, 0.46% hits | inhibition, % at 18.7 µM | P43351;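 active = every replicate showing at least 50% inhibition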
Target sequence (P43351 whole entry, looked up): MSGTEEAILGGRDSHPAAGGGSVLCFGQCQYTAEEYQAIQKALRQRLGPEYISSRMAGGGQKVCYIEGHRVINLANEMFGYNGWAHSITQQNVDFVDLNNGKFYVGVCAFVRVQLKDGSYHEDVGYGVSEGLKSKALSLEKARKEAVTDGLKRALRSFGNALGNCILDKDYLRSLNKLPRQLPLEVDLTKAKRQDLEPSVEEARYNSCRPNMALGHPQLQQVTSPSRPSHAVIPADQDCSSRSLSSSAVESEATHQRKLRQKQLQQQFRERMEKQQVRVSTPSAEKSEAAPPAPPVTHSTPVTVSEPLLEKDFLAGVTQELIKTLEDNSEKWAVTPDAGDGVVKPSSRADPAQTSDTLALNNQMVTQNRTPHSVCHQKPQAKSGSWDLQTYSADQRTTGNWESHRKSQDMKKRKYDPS
LGR2 inh = inhibitors of bursicon-induced Drosophila LGR2 receptor cAMP signaling; HEK293 LGR2, CRE-luciferase, bursicon-stimulated, 4 h; inhibition, % at 9.99 µM; 380,000 compounds, 0.35% hits; AID 720647;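 active = drop in luminescence signal, shown as inhibition above about 50% in the replicate tests, limit read from the data, passing the limit was not always enough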;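 also: agonist challenge used bursicon conditioned medium at about half maximal strength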
CFTR F508del cor = CFTR F508del correction in bronchial cells | AID 720511 | activity (quench increase), % at 7.58 µM | 350,000 compounds, 0.36% hits | CFBE cells, YFP halide quenching; stimulated with forskolin plus potentiator P3; % fluorescence drop versus neutral controls;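 active = mean added fluorescence quench of at least 8% versus neutral control, with both replicates also reaching 8%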;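 also: cells transiently co-express mutant CFTR-F508del with the halide-sensitive YFP; corrector assay measuring rescue of mutant channel to the surface after 24 h compound exposure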
Each line names hits and unclear results; the compound was inactive in the other large screens; ! = a repeat was not active.

COc1ccc2sc(-c3ccc(S(C)(=O)=O)cc3)c(C#CCO)c2c1	LGR2 inh 57
Fc1cccc(CN2[C@@H]3CNC[C@H]2C3c2ccc(-c3ccncc3)cc2)c1 (stereo partly drawn)	RAD52 inh 65! (no result: RAD54 branch)
Cc1nn(C)c(C)c1CCC(=O)N1CCCC(C(=O)c2cccc(OC(C)C)c2)C1 (stereo not drawn)	none
Cc1cc(NC(=O)CSc2nc3sc4c(c3c(=O)n2C)CCCC4)no1	INS-1E GSIS act 152 (no result: EWS-Fli block, RAD52 inh, CFTR F508del cor)
Cn1c(=NC(=O)c2ccccc2[N+](=O)[O-])sc2cc(S(C)(=O)=O)ccc21	INS-1E GSIS act 86.7 (no result: EWS-Fli block, RAD52 inh, CFTR F508del cor)
O=C(NNC1CC(=O)N(c2cccc(Cl)c2)C1=O)c1cccs1 (stereo not drawn)	none (no result: EWS-Fli block, RAD52 inh, CFTR F508del cor)
Oc1c(Cl)cc(CN2CCOCC2)c2cccnc12	CFTR F508del cor 27.3
CN1C=CC(=CC=C2C=CC(=O)C=C2)C=C1	none
COc1ccc2c3c(cccc13)C(=O)CC2	CFTR F508del cor 12 (no result: RAD54 branch)
Cc1cc(Br)c2c(c1)C1(OCCO1)C(=O)N2	INS-1E GSIS act 41
COc1ccc(OC)c(C2=CC(=O)C[C@H](c3ccc4c(c3)OCO4)C2)c1	EWS-Fli block 65.7
COc1ccc(CN(C)C[C@H]2OCCCC[C@@H](C)Oc3ccc(NS(=O)(=O)c4ccc(OC)cc4)cc3C(=O)N([C@@H](C)CO)C[C@@H]2C)cc1	EWS-Fli block 69 (no result: RAD52 inh)
C=CCn1c(C)cc(C(=O)Cn2ncc(Cl)c(Cl)c2=O)c1C	EWS-Fli block 55, CFTR F508del cor inconclusive (no result: INS-1E GSIS act, LGR2 inh)
O=C(N/N=C/c1cc2c3c(c1O)CCCN3CCC2)c1ccccc1O	CFTR F508del cor 8.3 (no result: RAD54 branch)
O=C(C1CC1)N1CCN(Cc2ccccc2)CC1	none (no result: RAD54 branch)
CN(CC(=O)Nc1cccc(S(=O)(=O)N2CCCC2)c1)CC(=O)Nc1ccc(F)c(F)c1F	CFTR F508del cor 19.4
COc1ccc(NC(=O)CC(C)CC(=O)NCc2ccccc2)c(OC)c1 (stereo not drawn)	none
C[C@H]1CN([C@@H](C)CO)C(=O)Cc2cc(NC(=O)Nc3ccc(F)cc3)ccc2O[C@@H]1CN(C)Cc1ccc(C(=O)Nc2ccccc2N)cc1	none (no result: RAD54 branch)
COc1ccccc1CN1CC(C(=O)NCCN(C)CCc2ccccc2)CCC1=O (stereo not drawn)	none
COc1ccc(CN(C)C[C@@H]2Oc3ccc(NC(=O)Nc4ccccc4)cc3C(=O)N([C@H](C)CO)C[C@H]2C)cc1	RAD54 branch 57
COc1cc2c(cc1OC)CN(C(=O)CNS(=O)(=O)c1ccc(C)c(C)c1)CC2	INS-1E GSIS act 55 (no result: RAD54 branch, EWS-Fli block)
COc1cc(/C=N\Nc2nc3ccccc3[nH]2)cc(OC)c1OC	none (no result: INS-1E GSIS act, EWS-Fli block, RAD52 inh, LGR2 inh, CFTR F508del cor)
O=C1O[C@H](c2ccccc2)[C@H](c2ccccc2)N2[C@H]1[C@@H](C(=O)O)[C@]1(C(=O)Nc3ccccc31)[C@H]2c1ccc(O)cc1	none (no result: INS-1E GSIS act, LGR2 inh)
Cn1c(=O)c2[nH]cnc2n(C)c1=O	none
COC1=CC(=O)c2ccccc2C1=O	none (no result: INS-1E GSIS act, EWS-Fli block, RAD52 inh, LGR2 inh, CFTR F508del cor)
COc1ccc(-c2cc(C(F)(F)F)n3nc(C(=O)O)cc3n2)cc1OC	INS-1E GSIS act 48 (no result: EWS-Fli block, RAD52 inh, CFTR F508del cor)
O=C(NCCCN1CCOCC1)c1cccc(S(=O)(=O)Nc2ccc(F)cc2)c1	none
CCOCCOC(=O)COC(=O)c1ccccc1NC(=O)c1ccccc1	CFTR F508del cor 11 (no result: RAD54 branch)
CCOc1ccc(NC(=O)CSc2nncc(=O)n2N)cc1	none
CN(CC(=O)Nc1cccc2ccccc12)C(=O)c1ccc(NC(=O)CC#N)cc1	none
Cc1cc(-c2cc(NC(=O)Cc3c(C)[nH]c4ccccc34)ccc2N(C)c2cccnc2)ccc1F	none (no result: RAD54 branch, INS-1E GSIS act)
O=C(NCc1ccc(Cl)cc1)c1cc(=O)[nH]c2ccc(S(=O)(=O)N3CCOCC3)cc12	INS-1E GSIS act 55.3
NC(=O)C1(N2CCCCC2)CCN(c2ccc3nnc(-c4ccccc4)n3n2)CC1	none
O=[N+]([O-])c1cc(Cl)ccc1NCCNc1ncc(C(F)(F)F)cc1Cl	INS-1E GSIS act 58 (no result: RAD54 branch, EWS-Fli block, RAD52 inh, CFTR F508del cor)
O=c1cc(-c2ccccc2)nc(SCc2ccccc2)[nH]1	INS-1E GSIS act 79 (no result: RAD54 branch, EWS-Fli block, RAD52 inh, CFTR F508del cor)
COC(=O)C[C@@H]1CC[C@@H](NC(=O)Nc2ccc(C(F)(F)F)cc2)[C@H](CO)O1	none
CC(=O)Nc1cc2c3c(cccc3c1)-c1ccccc1-2	none (no result: RAD54 branch)
CC1(C)Cc2nc3sc4c(SCC(=O)O)ncnc4c3cc2CO1	none (no result: RAD54 branch)
